Among the test systems are PDGFRA; PDGFRB; PDPK1; PFTAIRE2; PHKG1; PHKG2; PIK3C2B; PIK3C2G; PIK3CA; PIK3CB; PIK3CD; PIK3CG; PIKFYVE; PIM1; PIM2; PIM3.
Holding throughout (conditions): concentration: 1 μM, replicates: in singlicate; n = 1
The test system of the next test is T1, PCTK2.
T1 construct: gene CDK17

For a further test, the system named is T2, PCTK3.
T2 construct: gene CDK18

A further test deals with T3, PFTK1.
T3 construct: gene CDK14

A further test relates to T4, PIK4CB.
T4 construct: gene PI4KB

The structures appear in SMILES notation.
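Note: KINOMEscan kinase panel screen.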

On to `COc1cc(Nc2nccc(N3CCC(NC(=O)c4cc5ccccc5s4)C3)n2)cc(OC)c1OC` (stereo not shown) [GSK1379760], for which the “%Inh” value is on record as 9% with PCTK2; 20% in the test with PCTK3; 0% with PDGFRA; 44% in the test with PDGFRB; 50% with PDPK1; 7% with PFTAIRE2. Besides, the “%Inh” value with PFTK1 is 0%; in the test with PHKG1, 12%; with PHKG2, 0%; in the test on PIK3C2B, 0%; in the test with PIK3C2G, 0%; with PIK3CA, 0%. In addition, the “%Inh” value with PIK3CB is reported as 0%; in the test with PIK3CD, 14%; in the test on PIK3CG, 0%; in the test on PIK4CB it was 0%; with PIKFYVE, 6%; with PIM1, 16%. Besides, the figures for the “%Inh” value with PIM2 and in the test on PIM3 were 0% and 3%, respectively.

On to `CC(C)c1nc(-c2cccc(NS(=O)(=O)c3c(F)cccc3F)c2F)c(-c2ccnc(Nc3ccc(N4CCOCC4)nc3)n2)s1` [GSK2008607], for which the “%Inh” value came to 100% with PCTK2; 100% with PCTK3; 90% in the test on PDGFRA; 100% in the test with PDGFRB; 0% with PDPK1; 94.6% in the test on PFTAIRE2. Also, the “%Inh” value is 98.7% in the test with PFTK1; 0% in the test on PHKG1; 0% with PHKG2; 49% in the test with PIK3C2B; 0% in the test on PIK3C2G; 6% with PIK3CA. The “%Inh” value in the test with PIK3CB is 0%; in the test with PIK3CD, 0%; with PIK3CG it was 0%; in the test with PIK4CB, 0%; in the test with PIKFYVE it was 31%; in the test on PIM1, 11%. The “%Inh” value in the test on PIM2 and in the test with PIM3 was 0% each time.

`O=C(O)C(F)(F)F.O=C(O)C(F)(F)F.O=c1[nH]ccc2nc(N[C@@H]3CCCNC3)nc(Nc3ccc(S(=O)(=O)N4CCOCC4)cc3)c12` [GSK2177277]: the “%Inh” value is on record as 98.3% in the test on PCTK2; 96.2% with PCTK3; 97.5% with PDGFRA; 100% with PDGFRB; 100% with PDPK1; 61% with PFTAIRE2. Also, the “%Inh” value in the test with PFTK1 is recorded as 65%; in the test with PHKG1 it was 97.7%; with PHKG2, 94.7%; with PIK3C2B, 51%; in the test with PIK3C2G, 0%; in the test on PIK3CA, 0%. The “%Inh” value turned out to be 0% in the test with PIK3CB; 0% with PIK3CD; 80% in the test on PIK3CG; 59% in the test on PIK4CB; 69% in the test on PIKFYVE; 97.5% in the test on PIM1. The “%Inh” value with PIM2 is 98.8%; in the test on PIM3 it was 99.8%.

Regarding `Nc1ncc(-c2cccnc2)c2scc(-c3ccc4c(c3)CCN4C(=O)Cc3ccccc3)c12` [GSK683281], the “%Inh” value came out at 8% with PCTK2; 18% in the test with PCTK3; 53% with PDGFRA; 94.3% in the test on PDGFRB; 21% in the test on PDPK1; 33% with PFTAIRE2. Moreover, the “%Inh” value is reported as 20% in the test with PFTK1; 18% in the test with PHKG1; 0% in the test with PHKG2; 0% in the test with PIK3C2B; 0% with PIK3C2G; 0% with PIK3CA. Besides, the “%Inh” value with PIK3CB, in the test with PIK3CD, with PIK3CG, in the test with PIK4CB, in the test on PIKFYVE and in the test with PIM1 was 0% in each case. The “%Inh” value in the test on PIM2 and in the test with PIM3 was 0% each time.

Consider `O=C(Nc1cccc(-c2nn3ncccc3c2-c2ccnc(Nc3ccccc3)n2)c1)c1c(F)cccc1F` [GSK198271], for which the “%Inh” value turned out to be 0% in the test with PCTK2; 17% in the test on PCTK3; 65% in the test with PDGFRA; 100% in the test with PDGFRB; 0% with PDPK1; 23% with PFTAIRE2. Moreover, the “%Inh” value in the test on PFTK1, in the test on PHKG1, with PHKG2, in the test with PIK3C2B, in the test with PIK3C2G and with PIK3CA was 0% throughout. For the same compound, the “%Inh” value in the test on PIK3CB is 0%; in the test with PIK3CD it was 0%; in the test on PIK3CG, 0%; in the test with PIK4CB, 6%; in the test on PIKFYVE, 0%; with PIM1 it was 16%. The results for the “%Inh” value in the test on PIM2 and with PIM3 were 0% and 5%, respectively.

`CCS(=O)(=O)c1ccc(OC)c(Nc2nccc(-c3c(-c4cccc(NC(=O)c5c(F)cccc5F)c4)nn4ncccc34)n2)c1` [GSK326180]: the “%Inh” value in the test with PCTK2 turned out to be 0%; with PCTK3 it was 18%; in the test with PDGFRA, 0%; in the test on PDGFRB, 40%; with PDPK1 it was 0%; with PFTAIRE2 it was 27%. Further, the “%Inh” value in the test with PFTK1 is on record as 17%; with PHKG1 it was 1%; in the test with PHKG2, 0%; in the test on PIK3C2B, 0%; in the test on PIK3C2G, 0%; in the test with PIK3CA, 0%. Also, the “%Inh” value in the test with PIK3CB amounted to 0%; with PIK3CD it was 0%; in the test on PIK3CG, 3%; in the test on PIK4CB it was 7%; with PIKFYVE, 0%; in the test with PIM1, 0%. Further, the “%Inh” value in the test on PIM2 and in the test on PIM3 was 0% each time.

`Cl.Cl.NCC(NC(=O)c1cc(-c2ccccc2)c(-c2ccnc3[nH]ccc23)s1)c1ccccc1` (stereo not shown) [GSK1321561]: the “%Inh” value is listed as 0% in the test on PCTK2; 0% in the test with PCTK3; 0% in the test on PDGFRA; 45% in the test on PDGFRB; 20% in the test with PDPK1; 6% in the test with PFTAIRE2. Further, the “%Inh” value is given as 17% in the test with PFTK1; 0% in the test with PHKG1; 0% in the test on PHKG2; 0% in the test with PIK3C2B; 0% in the test on PIK3C2G; 0% with PIK3CA. The “%Inh” value in the test on PIK3CB worked out at 0%; in the test with PIK3CD it was 0%; with PIK3CG, 4%; with PIK4CB, 0%; in the test on PIKFYVE, 0%; with PIM1, 0%. Moreover, the “%Inh” value in the test with PIM2 and in the test on PIM3 was 0% throughout.

Take `Cl.NC(=O)c1cccc(Nc2nccc(Nc3ccc(Oc4c(Cl)cccc4Cl)c(Cl)c3)n2)c1` [GW659009]: the “%Inh” value with PCTK2 is reported as 0%; with PCTK3, 0%; in the test with PDGFRA it was 0%; in the test on PDGFRB, 36%; in the test with PDPK1, 0%; in the test with PFTAIRE2, 15%. The “%Inh” value with PFTK1, with PHKG1, in the test on PHKG2, in the test with PIK3C2B, in the test with PIK3C2G and in the test with PIK3CA was 0% throughout. Moreover, the “%Inh” value in the test on PIK3CB is given as 0%; with PIK3CD it was 4%; in the test on PIK3CG, 0%; in the test on PIK4CB it was 0%; in the test with PIKFYVE it was 0%; with PIM1, 13%. The “%Inh” value with PIM2 is recorded as 0%; in the test with PIM3 it was 4%.

These data come from article PMC5540273 (PLoS ONE, 2017).
